# About 83,000 compounds went through this panel and 20% of them were active in at least one assay; those are over-represented in the sample as a whole.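 Negative percent growth values reflect cell death: -40 means 40% of the cells present at the start died, and -100 means all died.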 A number with no mark means an inactive call. Calls of active or inactive are those of the source. How the source made its calls: active means growth percent below 10; inactive means the rest.
# How the values were obtained:
# Assay in all cases: NCI-60 one-dose screen, 48 h (100 = growth as untreated, 0 = no growth, -100 = all killed)
# Conditions in all cases: 10 µM
# HCT-15 colon = system: HCT-15 colon
# HT29 colon = system: HT29 colon
# SNB-75 CNS = system: SNB-75 CNS
# SNB-19 CNS = system: SNB-19 CNS
# U251 CNS = system: U251 CNS
# PC-3 prostate = system: PC-3 prostate
# SK-MEL-5 melanoma = system: SK-MEL-5 melanoma
# UACC-62 melanoma = system: UACC-62 melanoma
# LOX IMVI melanoma = system: LOX IMVI melanoma
# SK-MEL-28 melanoma = system: SK-MEL-28 melanoma
# SK-MEL-2 melanoma = system: SK-MEL-2 melanoma
# EKVX NSCLC = system: EKVX NSCLC
# SN12C renal = system: SN12C renal
# UO-31 renal = system: UO-31 renal
# ACHN renal = system: ACHN renal
# CCRF-CEM leukemia = system: CCRF-CEM leukemia
# MOLT-4 leukemia = system: MOLT-4 leukemia
# TK-10 renal = system: TK-10 renal
# CAKI-1 renal = system: CAKI-1 renal
# A498 renal = system: A498 renal
SMILES,growth (HCT-15 colon),growth (HT29 colon),growth (SNB-75 CNS),growth (SNB-19 CNS) [%],growth (U251 CNS),growth (PC-3 prostate),growth (SK-MEL-5 melanoma),growth (UACC-62 melanoma),growth (LOX IMVI melanoma),growth (SK-MEL-28 melanoma),growth (SK-MEL-2 melanoma),growth (EKVX NSCLC),growth (SN12C renal),growth (UO-31 renal),growth (ACHN renal),growth (CCRF-CEM leukemia),growth (MOLT-4 leukemia),growth (TK-10 renal) [%],growth (CAKI-1 renal),growth (A498 renal)
NS(=O)(=O)c1ccc(N2N=C(c3ccccc3)CCC2=O)cc1,109%,98.6%,108%,94.7,104%,105%,105%,106%,108%,120%,107%,130%,101%,104%,114%,108%,93.2%,,,
COC1=CC(=O)OC(c2ccc(OC)cc2)C1 (configuration not stated),121%,110%,86.3%,104,117%,105%,106%,101%,94.9%,123%,98.9%,96.1%,99.3%,,103%,107%,101%,104,85.8%,96.4%
O=S(=O)(O)c1ccc(Cl)cc1,100%,93.6%,100%,102,101%,96.5%,98.3%,99.8%,96.3%,113%,95.9%,105%,100%,88.7%,104%,106%,98.7%,,,110%
O=C(CSc1nccc(Nc2cccc3ccccc23)n1)c1ccc(Cl)cc1,101%,86.9%,88%,89.3,96.1%,83.9%,98.3%,70.2%,77.6%,106%,102%,76.9%,82.6%,49.8%,91.7%,83.1%,88.1%,,60.3%,105%
COc1ccccc1/C=N\N/C(N)=N\N=C\c1ccccc1OC,1.27% (active),-1.01% (active),21.5%,35.3,5.71% (active),29.3%,-30% (active),19.7%,5.74% (active),56.9%,21.4%,26.1%,18.4%,14.1%,20.5%,-19.6% (active),4.77% (active),,-7% (active),-66.5% (active)
CS(=O)(=O)c1nccc(-c2c(-c3cccc(O)c3)nc3sccn23)n1,101%,91.7%,70.4%,103,91.9%,96.8%,86%,85.9%,91.5%,94%,107%,88.7%,91%,66.5%,86.2%,90%,93%,,95.5%,70.5%
CC(C)c1ccc(C(C)C(=O)N(CC2=C(C(C)c3ccccn3)c3ccccc3C2)C(C)C)cc1 (configuration not stated),30.3%,22.3%,49.3%,58.2,36%,17.9%,30.2%,53.4%,31.1%,79.7%,24.1%,13.6%,,-12.2% (active),36.6%,30.4%,,53.8,3.55% (active),49.1%
O=C(O)c1ccc(-n2cc(CNc3ccc(Oc4ccccc4)cc3)c(-c3ccccc3)n2)cc1,72.9%,102%,81.6%,87.7,83.3%,96%,96.8%,83.4%,90.4%,86.8%,88.5%,85.1%,93.4%,76.6%,,,-4.16% (active),,,83.2%
COc1cc(-c2csc(NC(=O)Nc3cc(C(F)(F)F)cc(C(F)(F)F)c3)n2)cc(OC)c1OC,11.8%,7.94% (active),34.1%,25.3,9.2% (active),4.29% (active),-4.49% (active),18.7%,6.63% (active),17.6%,7.21% (active),4.59% (active),7.93% (active),7.12% (active),4.33% (active),,17.4%,,10.4%,10.1%
COc1cc2cc(Oc3ccc(NC(=O)Nc4ccc(Cl)c(C(F)(F)F)c4)cc3)c(C)nc2cc1OC,1.27% (active),-24.9% (active),12.5%,23.7,-80.4% (active),-0.614% (active),-73.4% (active),-51.5% (active),-81.3% (active),-35.9% (active),-49.8% (active),8.83% (active),13.2%,-45.1% (active),13.6%,-17.6% (active),-27.9% (active),,-8.92% (active),10.5%
C=CCn1c(SCC(=O)Nc2ccc(C(=O)/C=C/c3cc(OC)c(OC)c(OC)c3)cc2)nnc1-c1cc(-c2ccc(Cl)cc2)nc2ccccc12,59.5%,74.7%,68.8%,84.1,86.3%,71.7%,91%,84.2%,75.5%,100%,103%,86.4%,86.8%,57.1%,86.1%,,52.6%,,67.2%,80.6%
CCn1c(SC/C(=N/O)c2ccccc2)nnc1-c1ccccc1,101%,104%,87.8%,98.9,102%,81.2%,100%,86.2%,104%,106%,108%,90.6%,88.6%,91.5%,105%,88.9%,94.8%,,89%,69.3%
COc1cc2cc(Oc3ccc(NC(=O)c4ccc(Cl)c(C(F)(F)F)c4)cc3)c(C)nc2cc1OC,26.9%,26%,68.4%,39.3,2.03% (active),4.32% (active),25.5%,13.9%,33%,66.9%,31.2%,18.8%,24.1%,18.3%,26.6%,19.9%,18%,,21.6%,
O=C(CSc1nnc(-c2cccnc2SCc2ccccc2)o1)Nc1nc(Cl)cc(Cl)n1,106%,110%,85.7%,106,106%,94.5%,101%,101%,94.9%,113%,102%,103%,,67.7%,103%,101%,95.7%,109,95.8%,112%
CC(C)=CCC/C(C)=C/CC/C(C)=C/CC/C=C(\C)CC/C=C(\C)CCC(=O)Nc1ccn(C2OC(CO)C(O)C2(F)F)c(=O)n1 (configuration not stated),50.9%,36.2%,4.15% (active),23.4,20.5%,37.2%,-63.4% (active),22%,5.76% (active),60%,-4.27% (active),34.6%,15.3%,3.33% (active),6.71% (active),-6.58% (active),-14.2% (active),,-20.9% (active),-44.9% (active)
COc1ccc2c(c1)C(CC(=O)NN)CCC2 (configuration not stated),104%,112%,89.9%,109,102%,100%,104%,104%,93.7%,113%,108%,109%,104%,,99.6%,100%,86.8%,98.7,91.2%,
COc1ccc(/C=C2\CCCC3=C2NC(N)=NC3c2ccc(OC)c(OC)c2)cc1OC (configuration not stated),35.9%,24.2%,63.9%,88.7,37.8%,61.5%,39.7%,52.8%,12.9%,65.3%,56.8%,82.7%,57.4%,63%,27.3%,15.3%,53.1%,,55.9%,91.3%

# Source: PubChem BioAssay (NCI)
